Compound activity (PubChem)
Rows were chosen to be rich in hits. Some 0.51% of all compounds tested hit in one or more screens of this group.
PINK1 expr mod: A Quantitative High throughput Screen to Identify Chemical Modulators of PINK1 Expression | PINK1 immunofluorescence, high-content cytometry, 24 h | Potency, µM (highest dose often 76.6 µM), hits mostly activators | hit rate 0.2% among 410,000 | AID 624263, 2012; active = well fitted activation curve with a large enough effect; inconclusive = small, poorly fitted or top-dose-only effect; cell line not stated here; also: nearly all actives have a fitted effect of over 65% in size
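A stable cell line was treated with compounds at 5 concentrations for 24 hours, with CCCP as control. PINK1 levels and mitochondrial localization were measured by immunofluorescence with mitochondrial, cell and nuclear markers after fixation, read by laser-scanning cytometry.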
Vif-A3G inh: qHTS for Inhibitors of Vif-A3G Interactions: qHTS; DNA dC->dU-editing enzyme APOBEC-3G (Homo sapiens), Q9HC16; HeLa A3G-eYFP + Vif (tagged APOBEC3G with the HIV-1 protein that degrades it), YFP fluorescence, overnight; Potency, µM (titrated, usually from 46.1 µM), most hits filed as inhibitors; hit rate 0.076% among 410,000; also: nearly all actives have a fitted effect of over 60% in size
Target sequence (Q9HC16 whole entry, looked up): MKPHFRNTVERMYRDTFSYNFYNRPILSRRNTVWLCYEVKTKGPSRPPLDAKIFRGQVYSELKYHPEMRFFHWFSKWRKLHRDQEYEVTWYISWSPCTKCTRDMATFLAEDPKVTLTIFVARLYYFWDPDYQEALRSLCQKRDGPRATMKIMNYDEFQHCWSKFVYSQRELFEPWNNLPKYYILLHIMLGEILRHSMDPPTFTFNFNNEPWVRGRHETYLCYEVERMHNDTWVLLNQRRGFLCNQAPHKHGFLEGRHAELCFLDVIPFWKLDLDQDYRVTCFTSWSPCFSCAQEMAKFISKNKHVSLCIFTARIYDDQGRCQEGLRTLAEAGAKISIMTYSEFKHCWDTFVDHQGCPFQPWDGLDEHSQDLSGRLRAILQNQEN
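HeLa cells stably expressing Vif and C-terminally eYFP-tagged A3G, seeded overnight at 37 deg C, then exposed to compound by pintool overnight at 37 deg C. Rise in yellow fluorescence (Ex 488/Em 500-530, Acumen) marks blocked Vif-driven A3G degradation.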
Epigenetic reg: Quantitative High-Throughput Screen for Regulators of Epigenetic Control | murine LDR cells, GFP reporter derepression, 30 h | AID 1865, 2009 | hit rate 0.2% among 280,000 | Potency, µM (titrated, usually from 53.9 µM), actives largely listed as activators; also: nearly all actives have a fitted effect of over 60% in size
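Murine LDR cells bearing a silenced CMV-driven GFP reporter were exposed to compound for 30 h at 37 C. After PBS washes, GFP-positive cells (20-120 um objects) counted by laser-scanning microplate cytometry.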
Vif-A3F inh: qHTS for Inhibitors of Vif-A3F Interactions: qHTS; HeLa A3F-eYFP + Vif (tagged APOBEC3F with the HIV-1 protein that degrades it), YFP fluorescence increase; Potency, µM (top dose mostly 46.1 µM); hit rate 0.2% among 390,000; also: nearly all actives have a fitted effect of over 65% in size
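HeLa cells stably expressing Vif plus C-terminally eYFP-tagged A3F were seeded, incubated overnight at 37 deg C, dosed with compound, incubated overnight again at 37 deg C. Yellow fluorescence (Ex 488/Em 500-530) reported blocked Vif-mediated A3F-eYFP degradation.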
Large screens that a line does not name were inactive. Unless noted, calls follow the shape of the dose curve; as a rule, active = well fitted curve in the direction sought with a large enough effect; inconclusive = small, poorly fitted or top-dose-only effect, or another doubt; inactive = no such curve, though single readings can be large; an effect the other way counts as inactive or inconclusive.

Nc1c(C(=O)Nc2ccc(S(=O)(=O)N3CCCC3)cc2)sc2nc3ccc(OC(F)(F)F)cc3cc12	PINK1 expr mod inconclusive, Vif-A3G inh inconclusive, Epigenetic reg 7.94µM, Vif-A3F inh 22.4µM
Cc1cc(C)c(NC(=O)CN2CCN(S(=O)(=O)c3ccc4c(c3)OCCO4)CC2)c(C)c1	none (no result: Epigenetic reg)
O=C(C1=C[C@@H](C2CC2)C[C@@H](OCc2ccc(CO)cc2)O1)N1CCN(Cc2ccccc2)CC1	none
COc1ccc(-n2nc(C(=O)NCC(=O)NCCC3=CCCCC3)c3ccccc3c2=O)c(OC)c1	none (no result: Epigenetic reg)
Cc1ccc(Sc2ccc(S(=O)(=O)Nc3ccc(C(=O)O)cc3)cc2)cc1C	Vif-A3G inh inconclusive (no result: Epigenetic reg)
COc1ccc(N/N=C(\C#N)C(N)=O)cc1	none
CC(C)[C@H](NC(=O)OC(C)(C)C)c1nnc(S(=O)(=O)Cc2c(F)cccc2Cl)o1	PINK1 expr mod 6.3µM, Epigenetic reg inconclusive
c1ccc2c(c1)Cc1cc3ccccc3nc1-2	Vif-A3G inh inconclusive, Vif-A3F inh 10µM
CCSc1nnc(NC(=O)Nc2cccc(C)c2)s1	PINK1 expr mod 12.6µM
CCC(C)Sc1cc(C(F)(F)F)c(C(=O)Nc2ccc(Cl)cc2)cn1 (stereo not drawn)	PINK1 expr mod 18µM
COc1ncc(-c2ccc3c(c2)S(=O)(=O)c2cccc(C(=O)NCc4ccco4)c2C3=O)cn1	none (no result: Epigenetic reg)
COc1ccc(C(=O)NCCc2ccccc2)cc1OC	Vif-A3F inh inconclusive (no result: Epigenetic reg)
CCN(c1ccccc1)c1nnc(NC(=O)Nc2ccc(Br)c(C)c2)s1	none
CN1C2CCC1/C(=C/c1cccn1C)C(=O)/C2=C\c1cccn1C	Vif-A3G inh inconclusive, Vif-A3F inh 22.4µM
O=C1C2C3C=CC(C2C(=O)N1c1ccccc1O)C1C2C(=O)N(c4ccccc4O)C(=O)C2C31 (stereo not drawn)	none
COC1C(CO)OC(n2c3c(Cl)cccc3c3c4c(c5c6cccc(Cl)c6[nH]c5c32)C(=O)NC4=O)C(O)C1O (stereo not drawn)	PINK1 expr mod 40µM, Vif-A3G inh inconclusive, Vif-A3F inh inconclusive (no result: Epigenetic reg)
COc1ccccc1NS(=O)(=O)c1ccc(C)c(C(=O)NCC(c2ccco2)N2CCCCC2)c1 (stereo not drawn)	none (no result: Epigenetic reg)
CC(=O)c1c(C)[nH]c(C(=O)COC(=O)COc2ccccc2)c1C	none (no result: Epigenetic reg)
c1ccc2nc3c(nc2c1)sc1nc2ccccc2n13	none (no result: PINK1 expr mod, Vif-A3G inh, Vif-A3F inh)
Cc1ccccc1N=C/C=C1/C=C(c2ccccc2)OC(C)(C)O1	Epigenetic reg 22µM
CC(=O)Nc1sc2c(c1C#N)CCN(Cc1ccccc1)C2	none (no result: Epigenetic reg)
Fc1ccc(CNc2nc(-c3ccc(Cl)cc3)cc(C(F)(F)F)n2)cc1	PINK1 expr mod 39.8µM, Vif-A3F inh inconclusive
CCOc1ccc(N=C2NC(=O)S/C2=C\c2ccc(N(C)C)cc2)cc1	PINK1 expr mod inconclusive, Vif-A3G inh inconclusive, Epigenetic reg 7.94µM, Vif-A3F inh inconclusive
COc1cc(-c2nnc(SCC(=O)O)n2-c2ccccc2)cc(OC)c1OC	none (no result: Epigenetic reg)
Cc1ccc(C2N(C)c3ccccc3-c3nc4ccccc4n32)o1 (stereo not drawn)	none
COc1cc2nc3c(c([Si](C)(C)C(C)(C)C)c2cc1OC)Cn1c-3cccc1=O	Epigenetic reg 7.94µM (no result: PINK1 expr mod, Vif-A3G inh, Vif-A3F inh)
CCSc1nnc(NC(=O)NC(C)(C(F)(F)F)C(F)(F)F)s1	PINK1 expr mod 20µM
Nc1c(C(=O)O)sc2nc(-c3ccccc3)cc(-c3ccc(Cl)cc3)c12	none
Cc1ccc(NC(=O)Nc2nnc(-c3ccncc3)s2)cc1C	PINK1 expr mod 15.8µM
COc1cc([N+](=O)[O-])cc(/C=C2/SC(=S)N(Cc3ccccc3)C2=O)c1O	PINK1 expr mod 35.5µM (no result: Epigenetic reg)
O=C(NC(=S)Nc1ccc(N2CCCCC2)c(Cl)c1)c1ccc2c(c1)OCCO2	Vif-A3F inh 10µM
OC(COc1ccccc1)CN1CCN(Cc2ccc3c(c2)OCO3)CC1 (stereo not drawn)	none
Cn1cc(C(=O)Nc2ccc(Cl)cc2)c(C(F)(F)F)n1	none
CCCOc1ccc(/C=C2\SC(=S)N(CC3CCCO3)C2=O)cc1 (stereo not drawn)	none
CCOC(=O)CSc1ccc2ccccc2n1	none
N#Cc1ccsc1NC(=O)CN1CCOCC1	none
CCCN1C(=O)S/C(=C\c2ccc(N3CCOCC3)o2)C1=O	Vif-A3G inh inconclusive, Epigenetic reg 11µM, Vif-A3F inh inconclusive
C=CCN1C(=O)c2ccc(C(=O)N(CC(C)C)c3c(N)n(CCCC)c(=O)[nH]c3=O)cc2C1=O	Vif-A3G inh 7.94µM, Vif-A3F inh inconclusive (no result: Epigenetic reg)
CN(CCC#N)c1ccc(/C=C(\C#N)c2ccccn2)cc1	none
Cc1[nH]c2ccccc2c1/C=N/Nc1ccc([N+](=O)[O-])cc1	Vif-A3G inh 10µM, Vif-A3F inh 10µM
CCN(CC)c1ccc(/C=C(/C#N)C(=O)NCc2ccccc2)o1	PINK1 expr mod 32µM, Epigenetic reg inconclusive, Vif-A3F inh inconclusive
COC(=O)c1cc(NC(=O)c2cccc(C(F)(F)F)c2)c(=O)oc1C	none
O=C(N/N=C/c1cnc(N2CCCCC2)s1)c1ccc(C(F)(F)F)cc1	PINK1 expr mod 7.1µM
COc1ccc(-n2c(C)cc(/C=C3\SC(=S)NC3=O)c2C)cc1	PINK1 expr mod 32µM, Epigenetic reg 25µM, Vif-A3F inh 10µM
COc1ccc(N=Cc2c(O)n(-c3cccc(C)n3)c(=O)c3ccccc23)cc1	none
Nc1c(C(=O)Nc2ccc(S(=O)(=O)N3CCCC3)cc2)sc2nc3cc4c(cc3cc12)CCC4	PINK1 expr mod inconclusive, Vif-A3G inh 12.6µM, Epigenetic reg 3.55µM, Vif-A3F inh 10µM
COC(=O)c1cc(Cl)c(NC(=O)/C=C/c2ccc(Cl)cc2)cc1OC	PINK1 expr mod inconclusive
COC(=O)CN1C(=O)S/C(=C/c2ccc(N3CCCCC3)o2)C1=O	PINK1 expr mod 8.9µM, Epigenetic reg inconclusive, Vif-A3F inh inconclusive
Cc1[nH]c2ccccc2c1/C=N/NC(=O)c1cccc([N+](=O)[O-])c1	none
COc1ccc(CNc2cccc3[nH]c(C(F)(F)F)nc23)cc1OC	PINK1 expr mod 25.1µM (no result: Epigenetic reg)
O=c1c2ccccc2nc(/C=C/c2ccc([N+](=O)[O-])o2)n1CCCO	Vif-A3G inh inconclusive, Epigenetic reg inconclusive, Vif-A3F inh 22.4µM
Cc1ccccc1N(CC(=O)Nc1ccccc1C(=O)O)S(C)(=O)=O	none
O=C1c2ccccc2-c2nc3ccccc3cc21	Vif-A3F inh 2.82µM (no result: Epigenetic reg)
CC(C)CCNC(=O)c1ccc2c(c1)NC(=O)C(CS(=O)(=O)Cc1cccc(Br)c1)N2 (stereo not drawn)	Vif-A3G inh inconclusive, Epigenetic reg inconclusive, Vif-A3F inh 11.2µM
CC(C)[C@H](NC(=O)c1ccc(C(C)(C)C)cc1)C(=O)Nc1nnc(C2CC2)s1	none
